Out of some 340,000 compounds screened, about 240 (0.071%) were called active.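 The calls were made as follows: active = activation above the mean of all tested compounds plus 3 SD, set per screening campaign (cut at about 17% in these data); inactive = the rest.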 This excerpt belongs to a sample that is enriched for actives.
target: Insulin-degrading enzyme (Homo sapiens) (UniProt P14735); test: human IDE activators in live cells, primary screen, fluorescence polarization, HEK cells, FAbeta-B substrate (AID 493087); conditions: FAbeta-B cleavage, at 5.96 µM, hits give high values, 0% vehicle, 100% cell-free pure enzyme wells
Sequence (P14735 whole entry, looked up): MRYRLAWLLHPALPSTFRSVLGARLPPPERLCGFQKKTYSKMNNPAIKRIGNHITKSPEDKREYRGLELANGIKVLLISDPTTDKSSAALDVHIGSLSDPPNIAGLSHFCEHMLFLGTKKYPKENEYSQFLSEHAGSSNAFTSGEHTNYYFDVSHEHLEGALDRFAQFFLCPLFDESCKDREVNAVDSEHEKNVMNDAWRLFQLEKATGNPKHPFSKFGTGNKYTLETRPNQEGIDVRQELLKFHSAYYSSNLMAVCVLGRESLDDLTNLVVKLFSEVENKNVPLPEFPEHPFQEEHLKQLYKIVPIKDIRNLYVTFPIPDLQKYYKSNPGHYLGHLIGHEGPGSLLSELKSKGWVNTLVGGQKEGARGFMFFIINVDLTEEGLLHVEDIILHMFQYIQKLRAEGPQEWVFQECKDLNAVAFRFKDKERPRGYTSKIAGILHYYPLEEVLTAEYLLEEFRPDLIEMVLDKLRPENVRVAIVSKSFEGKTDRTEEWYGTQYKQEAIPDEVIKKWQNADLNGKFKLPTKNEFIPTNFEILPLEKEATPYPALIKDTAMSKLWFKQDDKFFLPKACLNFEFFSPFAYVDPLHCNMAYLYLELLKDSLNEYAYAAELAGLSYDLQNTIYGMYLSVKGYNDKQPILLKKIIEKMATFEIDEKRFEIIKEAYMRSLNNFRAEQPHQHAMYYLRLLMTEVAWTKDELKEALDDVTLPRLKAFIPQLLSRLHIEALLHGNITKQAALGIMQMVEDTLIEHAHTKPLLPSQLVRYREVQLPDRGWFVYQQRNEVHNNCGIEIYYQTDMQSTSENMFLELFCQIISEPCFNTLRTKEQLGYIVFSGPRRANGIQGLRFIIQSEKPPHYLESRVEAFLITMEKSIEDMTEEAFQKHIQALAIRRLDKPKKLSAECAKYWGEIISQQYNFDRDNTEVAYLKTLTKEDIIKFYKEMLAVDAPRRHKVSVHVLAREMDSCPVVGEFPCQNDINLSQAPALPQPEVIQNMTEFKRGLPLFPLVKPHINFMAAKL

Row | Compound | activation
1 | COc1ccccc1CC(NC(C)=O)C(=O)NC1CCN(C(=O)Nc2ccccc2Cl)CC1 (configuration not stated) | 3.56% (inactive)
2 | CCn1c(=O)cc(SCC(=O)NCc2ccc3c(c2)OCO3)c2ccccc21 | 2.55% (inactive)
3 | Cc1cc(C)c(S(=O)(=O)Nc2c(C)n(C)n(-c3ccccc3)c2=O)cc1[N+](=O)[O-] | 0.96% (inactive)
4 | CCSc1nc(=S)n(CC)c(C)c1C(C)=O | -2.33% (inactive)
5 | CCCN(CC(=O)Nc1ccc(C(N)=O)cc1)CC(=O)Nc1ccccc1C | 0.5% (inactive)
6 | COc1ccc(-c2csc3ncnc(Oc4ccc5c(C)cc(=O)oc5c4)c23)cc1 | -0.97% (inactive)
7 | CCn1c(=O)c([N+](=O)[O-])c(NCc2ccc3c(c2)OCO3)c2ccccc21 | 23.5% (active)
8 | O=C1CCC[C@@H]2CC(N3CCCCC3)C[C@@H]3CCN1[C@H]23 (some centres not stated) | 3.58% (inactive)
9 | COC(=O)COc1ccc2c(=O)c(Oc3ccccc3Br)coc2c1 | 1.55% (inactive)
10 | CCOC(=O)C1(C(F)(F)F)N=C(N(C)C)OC(N(C)C)=N1 | 8.14% (inactive)
11 | COc1cc(Cl)cc(C2NC(=O)NC(C)=C2C(=O)NCc2ccccc2)c1O (configuration not stated) | -1.41% (inactive)
12 | C#CCOCCOCCOCCNc1nc(N2CCN(C(=O)Cn3cc(CCO)nn3)CC2)nc(N2CCN(C(=O)Cn3cc(CCCN=C(N)N)nn3)CC2)n1 | -2.84% (inactive)
13 | Cc1ccc(-c2nn(C(C)(C)C)c3ncnc(N)c23)cc1 | 2.32% (inactive)
14 | Cc1ccsc1C(=O)NC1CCCCC1C (configuration not stated) | -2.46% (inactive)
15 | C#CCOCCOCCOCCNc1nc(N2CCN(C(=O)CCCCCCCCCCNC(=O)Cn3cc(CCCCCN)nn3)CC2)nc(N2CCN(C(=O)CCCCCCCCCCNC(=O)[C@H](CO)n3cc(CCCSC)nn3)CC2)n1 | 32.6% (active)
16 | CCOC(=O)C1(CCOc2ccccc2)CCN(Cc2cc(OC)cc(OC)c2)CC1 | -1.76% (inactive)
17 | O=C(O)CCn1cc(/C=C/C(=O)c2ccc(Cl)cc2)c(-c2cccc(Br)c2)n1 | 7.16% (inactive)
18 | Cn1c(=O)c2cc(S(=O)(=O)NCCC(=O)Nc3ccc(F)cc3F)ccc2n(C)c1=O | 5.29% (inactive)
19 | CN1CCN(C(=O)C(=O)c2cn(CC(=O)N3CCCC3)c3ccccc23)CC1 | 0.5% (inactive)
20 | CC1CC(C)CN(CCCNC(=O)c2csc3c2CCCCC3)C1 (configuration not stated) | 0.64% (inactive)
21 | COC(=O)C1=CN(Cc2ccc(OC)cc2)C=C(C(=O)OC)C1c1ccc(O)c(OC)c1 | 5.83% (inactive)
22 | O=S(=O)(c1ccc2ccccc2c1)N1CCN(S(=O)(=O)N2CCOCC2)CC1 | -4.09% (inactive)
23 | Cc1ccc(Cl)cc1NC(=O)CN1CCN(S(=O)(=O)N2CCOCC2)CC1 | 3.41% (inactive)
24 | COc1cc2ccccc2cc1C(=O)N(CCN(C)C)c1nc2c(F)cccc2s1 | 6.93% (inactive)

Row | Compound | activation
25 | C=CCOC(=O)C1=C[C@H](c2ccc(Br)cc2)C[C@H](OCCCCO)O1 | -1.17% (inactive)
26 | C#CCOCCOCCOCCNc1nc(N2CCN(C(=O)CCCCCCCCCCNC(=O)[C@H](CCCCN)n3cc(C)nn3)CC2)nc(N2CCN(C(=O)CCCCCCCCCCNC(=O)[C@H](CO)n3cc(CCCSC)nn3)CC2)n1 | 29.3% (active)
27 | O=c1c([N+](=O)[O-])cccn1Cc1ccc(F)cc1Cl | -1.28% (inactive)
28 | OC(COc1ccccc1)CN1CCN(c2cccc(Cl)c2)CC1 (configuration not stated) | 5.12% (inactive)
29 | CCOCc1c(C(=O)N2CCN(Cc3ccc(Br)s3)CC2)oc2ccccc12 | 7.28% (inactive)
30 | Cc1ccc(C(c2nnnn2CS(=O)(=O)c2ccc(C)cc2)N2CCC(C)CC2)cc1 (configuration not stated) | 6.3% (inactive)
31 | O=C(CSc1nc2nccnc2c(=O)n1Cc1cccs1)Nc1ccccc1F | -1.39% (inactive)
32 | COc1cccc2sc(N(CCCN(C)C)C(=O)C(c3ccccc3)c3ccccc3)nc12 | 31% (active)
33 | O=C(NCCc1ccc(F)cc1)c1ccc2nccnc2c1 | -0.11% (inactive)
34 | COc1cccc2sc(N(CCCN(C)C)C(=O)CCS(=O)(=O)c3ccccc3)nc12 | 5.71% (inactive)
35 | COCCN(C(=S)Nc1cccc(Cl)c1C)C(C)c1ccco1 (configuration not stated) | 1.29% (inactive)
36 | CC(=O)N1c2ccc(S(=O)(=O)N3CCCC(C(=O)Nc4cccc(F)c4)C3)cc2CC1C (configuration not stated) | 5.74% (inactive)
37 | CC(=O)N1CCCc2cc(S(=O)(=O)N3CCCC(C(=O)N4CCN(c5cccc(Cl)c5)CC4)C3)ccc21 (configuration not stated) | 1.25% (inactive)
38 | CN(Cc1cccs1)C(=O)CN1C(=O)c2ccccc2S1(=O)=O | 0.93% (inactive)
39 | C#CCOCCOCCOCCNc1nc(N2CCN(C(=O)[C@H](CCCCN)n3cc(CCC(=O)O)nn3)CC2)nc(N2CCN(C(=O)[C@H](CCCCN)n3cc(CC(C)O)nn3)CC2)n1 (some centres not stated) | -4.23% (inactive)
40 | CCc1nnc(NC(=O)C2CC(=O)N(c3ccc4c(c3)OCCO4)C2)s1 (configuration not stated) | 3.02% (inactive)
41 | Oc1ccc2ccc3cccc[n+]3c2c1 | 26.2% (active)
42 | COC(=O)c1c(C)cc(O)c(C)c1O | -0.29% (inactive)
43 | CSc1ccccc1OCc1cc(C(=O)N2C[C@H]3CC[C@H]2C3)no1 | 0.59% (inactive)
44 | N#C/C(=C/c1cccc([N+](=O)[O-])c1)c1nnc2n1CCCCC2 | 1.53% (inactive)
45 | Cc1ccccc1OC(=O)Cn1c(C(F)(F)F)nc2ccccc21 | 3.41% (inactive)
46 | Cc1cccc(CCNC(=O)Cn2ncc3c([nH]c4ccc(C)cc43)c2=O)c1 | 4.1% (inactive)
47 | O=C(NCCCn1ccnc1)C(=O)NCC1OCCN1S(=O)(=O)c1cc(F)ccc1F (configuration not stated) | 4.73% (inactive)
